Assay results: PubChem BioAssay (Tox21)
Records with an inconclusive call do not appear. Active and inactive are the calls of the source. Unless noted, calls follow the shape of the dose curve; as a rule, active = well fitted curve in the direction sought with a large enough effect in the repeat runs; inconclusive = weak or mixed curves; inactive = no such curve, though single readings can be large; an effect the other way counts as inactive or inconclusive.

Experiments:
[1] = qHTS assay for small molecule agonists of the p53 signaling pathway (AID 651631; calls by dose curve; also: nearly all actives have a fitted effect of over 15% in size)
Procedure, shortened: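 Stably transfected HCT-116 cells (beta-lactamase behind p53 response elements) get compounds after a 5 h settling period; 16 h later at 37 °C, FRET substrate is loaded and fluorescence read after 2 h.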

[2] = qHTS assay for small molecules that induce genotoxicity in human embryonic kidney cells expressing luciferase-tagged ATAD5 (AID 651632); also: nearly all actives have a fitted effect of over 15% in size
Procedure, shortened: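 A rise in luciferase signal from ATAD5-tagged HEK293T cells marks genetic stress. Cells were exposed to compounds for 16 hr at 37C, 5% CO2, then luciferase was quantified after a 30 min room-temperature incubation with Amplite.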

[3] = qHTS assay for small molecule agonists of the p53 signaling pathway - cell viability (AID 651633; calls by dose curve;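 also: p53RE-bla HCT reporter cells with a stable beta-lactamase p53 reporter; series mostly up to about 83 µM; nearly all actives have a fitted effect of over 30% in size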)
Procedure, shortened: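 p53RE-bla cells, seeded at 4,000 per well and rested 5 h at 37 C/5% CO2, received compounds in DMSO for 16 h at 37 C. CellTiter-Glo was then added, and luminescence was read after 30 min at room temperature to gauge cytotoxicity.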

[4] = qHTS assay for small molecule disruptors of the mitochondrial membrane potential - cell viability (AID 720634; calls by dose curve;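 also: human HepG2 liver cancer cells; series mostly up to about 83 µM; nearly all actives have a fitted effect of over 20% in size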)
Procedure, shortened: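 Cytotoxicity was quantified from ATP content by CellTiter-Glo luminescence in the same wells as the MMP dye read-out. HepG2 (2,000 cells/well) were plated overnight and exposed to compounds for 1 hr at 37 C.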

[5] = qHTS assay for small molecule disruptors of the mitochondrial membrane potential (AID 720635)
Procedure, shortened: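 HepG2 cells (2,000/well) attached overnight at 37C, then took compound for 1 hr at 37C, 5% CO2. Mito-MPS dye was added for 30 min; fluorescence was read at 490/535 nm (monomers) and 540/590 nm (aggregates).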

[6] = qHTS assay to test for compound auto fluorescence at 590 nm (red) in HepG2 cells (AID 720674)
Procedure, shortened: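 Rose Bengal sodium served as the red fluorophore standard. HepG2 monolayers (overnight attachment, MEM with 10% FBS) were exposed to test compounds for 1 hr at 37 C and read at Ex 540/Em 590 nm.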

[7] = qHTS assay to test for compound auto fluorescence at 535 nm (green) in HepG2 cells (AID 720675)
[8] = qHTS assay to test for compound auto fluorescence at 590 nm (red) in HEK293 cells (AID 720679)
Procedure, shortened: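 Red channel, Ex/Em 540/590nm; signal expressed as equivalency to Rose Bengal sodium. HEK293, 2,000 cells/well, 10% dialyzed FBS; 23 nL compound pinned after 4-5 hr attachment; overnight 37C/5% CO2 before reading.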

[9] = qHTS assay to test for compound auto fluorescence at 535 nm (green) in HEK293 cells (AID 720680)
[10] = qHTS assay to test for compound auto fluorescence at 460 nm (blue) in HEK293 cell free culture (AID 720681)
Procedure, shortened: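 Test compounds were pinned into cell-free culture medium (DMEM with 10% FBS) and fluorescence was read directly at Ex/Em 405/460 nm. Signals were expressed as fluorescence equivalents of triamterene, with DMSO vehicle as control.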

[11] = qHTS assay to test for compound auto fluorescence at 535 nm (green) in HEK293 cell free culture (AID 720682)
Procedure, shortened: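 Using fluorescein as calibrant, autofluorescence was quantified at 485/535 nm in cell-free DMEM containing 10% FBS after pintool addition of compound or vehicle.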

[12] = qHTS assay to test for compound auto fluorescence at 590 nm (red) in HEK293 cell free culture (AID 720683)
Procedure, shortened: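 Tox21 10K library compounds were pinned into cell-free DMEM with 10% FBS and fluorescence was read at excitation 540 nm. Activity is expressed as Rose Bengal sodium equivalency.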

[13] = qHTS assay to test for compound auto fluorescence at 460 nm (blue) in HepG2 cell free culture (AID 720685)
Procedure, shortened: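 Cell-free plates of MEM plus 10% FBS received 23 nL compound or DMSO vehicle; blue-channel (405/460 nm) intensity scored against triamterene as reference fluorophore.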

[14] = qHTS assay to test for compound auto fluorescence at 535 nm (green) in HepG2 cell free culture (AID 720686)
[15] = qHTS assay to test for compound auto fluorescence at 460 nm (blue) in HepG2 cells (AID 720687)
Procedure, shortened: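 Cells (2,000/well in MEM with 10% FBS) attached overnight at 37 C, then were exposed to compound or DMSO for 1 hr at 37 C, 5% CO2. Fluorescence read at Ex/Em 405/460 nm, expressed as triamterene-equivalent signal.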

[16] = biological target: Glucocorticoid receptor (Homo sapiens) (UniProt P04150); assay: qHTS assay to identify small molecule agonists of the glucocorticoid receptor (GR) signaling pathway (AID 720691; active = well fitted activation curve with a large enough effect in the signal ratio in the repeat runs, not every such curve was filed as active; the % refers to the signal ratio)
Procedure, shortened: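 Agonist-mode qHTS in HeLa cells stably expressing a glucocorticoid-response-element beta-lactamase reporter. Fluorescence intensity read with FRET substrate (2 h, room temperature) after 18 h compound treatment at 37 C.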

[17] = biological target: Glucocorticoid receptor (Homo sapiens) (UniProt P04150); assay: qHTS assay to identify small molecule antagonists of the glucocorticoid receptor (GR) signaling pathway (AID 720692; active = well fitted inhibition curve with a large enough effect in the signal ratio in the repeat runs, not every such curve was filed as active; the % refers to the signal ratio)
Procedure, shortened: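 Inhibition of dexamethasone-driven (5 nM final) beta-lactamase expression was measured in GRE-reporter HeLa cells over 18 h at 37C. Fluorescence was read after 2 h with the B/G FRET substrate at room temperature.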

[18] = qHTS assay to test for compound auto fluorescence at 460 nm (blue) in HEK293 cells (AID 720678)
Procedure, shortened: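 Blue read-out at excitation 405 nm and emission 460 nm follows overnight compound exposure of HEK293 cells at 37C in 5% CO2. Activity is given as auto fluorescence equivalency to triamterene.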

[19] = qHTS assay to test for compound auto fluorescence at 590 nm (red) in HepG2 cell free culture (AID 720684)
Procedure, shortened: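 Readout: intrinsic compound fluorescence at 590 nm emission after 540 nm excitation, scaled to Rose Bengal sodium. Matrix was cell-free MEM with 10% FBS; DMSO vehicle wells served as control.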

[20] = qHTS assay for small molecules that induce genotoxicity in human embryonic kidney cells expressing luciferase-tagged ATAD5 - cell viability (AID 651634; calls by dose curve; also: nearly all actives have a fitted effect of over 25% in size)
Procedure, shortened: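 Cytotoxicity counter-readout: after 15.5 hr compound treatment at 37C, live-cell protease activity in ATAD5-luciferase HEK293T cells measured by CellTiter-Fluor fluorescence, 30 min development at 37C.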
% is scaled to controls: 0 for no effect and ±100 for the full control effect.

Glucocorticoid receptor (Homo sapiens), sequence (P04150 whole entry, looked up): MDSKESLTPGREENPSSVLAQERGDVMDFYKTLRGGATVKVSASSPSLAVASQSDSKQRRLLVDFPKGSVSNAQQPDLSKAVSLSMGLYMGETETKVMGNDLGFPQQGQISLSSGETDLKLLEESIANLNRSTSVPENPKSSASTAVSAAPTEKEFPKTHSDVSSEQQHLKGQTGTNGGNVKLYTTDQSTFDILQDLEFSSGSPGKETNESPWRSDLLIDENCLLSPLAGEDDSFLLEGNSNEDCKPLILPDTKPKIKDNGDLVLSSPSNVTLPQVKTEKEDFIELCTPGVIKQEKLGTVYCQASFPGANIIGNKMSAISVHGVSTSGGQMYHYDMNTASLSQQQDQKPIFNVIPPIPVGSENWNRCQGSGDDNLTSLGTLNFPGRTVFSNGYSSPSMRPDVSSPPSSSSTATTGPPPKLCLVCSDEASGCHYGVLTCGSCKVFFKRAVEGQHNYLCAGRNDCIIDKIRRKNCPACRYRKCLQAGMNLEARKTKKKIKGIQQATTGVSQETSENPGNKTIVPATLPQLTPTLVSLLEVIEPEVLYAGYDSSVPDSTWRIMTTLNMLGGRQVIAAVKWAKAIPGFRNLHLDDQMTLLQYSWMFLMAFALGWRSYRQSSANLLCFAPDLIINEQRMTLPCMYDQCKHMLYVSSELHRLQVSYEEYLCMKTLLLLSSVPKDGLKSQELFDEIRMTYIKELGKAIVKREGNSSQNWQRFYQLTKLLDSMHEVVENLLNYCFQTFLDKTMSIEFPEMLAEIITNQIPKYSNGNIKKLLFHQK

CC(=O)c1ccc2c(c1)CCCC2
inactive: outcome [1] | outcome [2] | outcome [3] | outcome [4] | Potency [5] | outcome [6] | outcome [7] | outcome [8] | outcome [9] | outcome [10] | outcome [11] | outcome [12] | outcome [13] | outcome [14] | outcome [15] | Potency [16] | outcome [17]

C=C[Si](C)(C)O[Si](C)(C)C=C
inactive: outcome [1] | outcome [2] | outcome [3] | outcome [4] | outcome [6] | outcome [7] | outcome [18] | outcome [8] | outcome [9] | outcome [10] | outcome [11] | outcome [12] | outcome [19] | outcome [13] | outcome [14] | outcome [15] | Potency [16] | outcome [17]

NC(=O)NC(=O)Cc1ccccc1
inactive: outcome [1] | outcome [2] | outcome [3] | outcome [4] | Potency [5] | outcome [18] | outcome [8] | outcome [9] | outcome [10] | outcome [11] | outcome [12] | outcome [19] | outcome [13] | outcome [14] | outcome [15] | Potency [16] | outcome [17]

Cc1nc(C)nc(N2C[C@@H](C)N(c3ccnc([C@@H](C)O)n3)[C@@H](C)C2)n1
inactive: outcome [1] | outcome [2] | outcome [3] | outcome [4] | outcome [6] | outcome [7] | outcome [8] | outcome [9] | outcome [10] | outcome [11] | outcome [12] | outcome [19] | outcome [13] | outcome [14] | Potency [16] | outcome [17]

CCCCC/C=C/CC(=O)OC
inactive: outcome [1] | outcome [2] | outcome [3] | Potency [20] | outcome [6] | outcome [7] | outcome [18] | outcome [8] | outcome [9] | outcome [11] | outcome [12] | outcome [19] | outcome [14] | outcome [15] | Potency [16] | outcome [17]

CC(=O)N(CC(O)CO)c1c(I)c(C(=O)NCC(O)CO)c(I)c(C(=O)NCC(O)CO)c1I (configuration not stated)
inactive: outcome [1] | outcome [2] | outcome [3] | outcome [4] | outcome [6] | outcome [7] | outcome [18] | outcome [8] | outcome [9] | outcome [11] | outcome [12] | outcome [19] | outcome [13] | outcome [14]

COc1ccc(OC)c(NC(=O)CC(C)=O)c1
inactive: outcome [1] | outcome [2] | outcome [3] | outcome [6] | outcome [7] | outcome [18] | outcome [8] | outcome [9] | outcome [10] | outcome [11] | outcome [12] | outcome [13] | outcome [14] | outcome [15]

CC(=O)OC(C)c1ccccc1 (configuration not stated)
inactive: outcome [1] | outcome [2] | outcome [3] | Potency [20] | outcome [6] | outcome [7] | outcome [18] | outcome [8] | outcome [9] | outcome [10] | outcome [11] | outcome [12] | outcome [13] | outcome [14] | outcome [15]

O=C(O)c1ccccc1C(=O)OCc1ccccc1
inactive: outcome [1] | outcome [3] | Potency [20] | outcome [4] | outcome [6] | outcome [7] | outcome [18] | outcome [8] | outcome [9] | outcome [10] | outcome [11] | outcome [12] | outcome [13] | outcome [14] | outcome [15] | Potency [16] | outcome [17]

CC(C)=CC(C)(C)C
inactive: outcome [1] | outcome [2] | outcome [3] | outcome [6] | outcome [18] | outcome [8] | outcome [9] | outcome [10] | outcome [11] | outcome [12] | outcome [13] | outcome [14] | outcome [15] | Potency [16]

Nc1c(NC/C=C\COc2cc(CN3CCCCC3)ccn2)c(=O)c1=O
inactive: outcome [1] | outcome [2] | outcome [3] | Potency [20] | outcome [6] | outcome [18] | outcome [8] | outcome [9] | outcome [10] | outcome [11] | outcome [12] | outcome [19] | outcome [13] | outcome [14] | outcome [15] | Potency [16]

CC1CCC(C(C)(C)S)C(=O)C1 (configuration not stated)
inactive: outcome [1] | outcome [2] | outcome [3] | Potency [20] | outcome [7] | outcome [18] | outcome [8] | outcome [9] | outcome [10] | outcome [11] | outcome [12] | outcome [19] | outcome [13] | outcome [14]

CCOc1ccc(NC(=O)OC(C)C)cc1OCC
inactive: outcome [1] | outcome [2] | outcome [3] | Potency [20] | outcome [7] | outcome [18] | outcome [8] | outcome [9] | outcome [10] | outcome [11] | outcome [12] | outcome [19] | outcome [13] | outcome [14] | outcome [15] | Potency [16] | outcome [17]

C=C(C)[C@@H]1CC[C@@H](C)C[C@@H]1O
inactive: outcome [1] | outcome [3] | Potency [20] | outcome [4] | outcome [6] | outcome [7] | outcome [18] | outcome [8] | outcome [9] | outcome [10] | outcome [11] | outcome [12] | outcome [19] | outcome [13] | outcome [14] | outcome [15]

O=C(O)Cc1cccc(-c2cc(CCCCCCc3ccc(O[C@H]4O[C@H](CO)[C@@H](O)[C@H](O)[C@@H]4O)c(-c4cccc(CC(=O)O)c4)c3)ccc2O[C@H]2O[C@H](CO)[C@@H](O)[C@H](O)[C@@H]2O)c1
inactive: outcome [1] | outcome [2] | outcome [3] | outcome [4] | outcome [6] | outcome [7] | outcome [8] | outcome [9] | outcome [10] | outcome [11] | outcome [12] | outcome [19] | outcome [13] | outcome [14] | outcome [15]

COCC(=O)Nc1c(I)c(C(=O)NCC(O)CO)c(I)c(C(=O)N(C)CC(O)CO)c1I (configuration not stated)
inactive: outcome [1] | outcome [2] | outcome [3] | fluorescence, relative to Rose Bengal [6] -0.339% [at 18.6 µM] | fluorescence, % of fluorescein control [7] 0.0261% [at 18.6 µM] | fluorescence, % of fluorescent control [8] 0.231% [at 18.6 µM] | fluorescence, % of fluorescein [9] -0.025% [at 18.6 µM] | fluorescence, % of fluorescent control [10] -0.0015% [at 18.6 µM] | activity change [11] 0.0796% [at 18.6 µM] | fluorescence, % of fluorescent control [12] 0.0121% [at 18.6 µM] | fluorescence, % of Rose Bengal [19] 0.0461% [at 18.6 µM] | fluorescence, % of fluorescent control [13] -0.109% [at 18.6 µM] | fluorescence, % of fluorescein control [14] -0.084% [at 18.6 µM] | fluorescence, % of fluorescent control [15] -0.143% [at 18.6 µM]

CCCOC(=O)CCCCC(=O)OCCC
inactive: outcome [1] | outcome [2] | outcome [3] | Potency [20] | outcome [6] | outcome [7] | outcome [18] | outcome [8] | outcome [9] | outcome [11] | outcome [12] | outcome [19] | outcome [13] | outcome [14] | outcome [15] | Potency [16] | outcome [17]
